The source of these data is PubChem BioAssay (NCATS).

For test [1], the target named is Cellular tumor antigen p53 (Homo sapiens) (UniProt P04637). The experiment in a line: Primary qHTS for small molecule compounds that upregulate eGFP-tagged delta133p53alpha (in N-terminal) cells. (AID 2060322). Also: nearly all actives have a fitted effect of over 75% in size. Also: potency is read from the fitted curve at half-maximal effect.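 As to activation: cells pre-induced with doxycycline then dosed without doxycycline; series mostly up to about 56 µM; 0% = DMSO vehicle and 100% = reference activator.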 Conditions: NCI-H358 eGFP-delta133p53alpha fluorescence, 24 h; activation: hits give high values. Summed up:
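NCI-H358 cells pre-induced 24 h with 10 ng/ml doxycycline for eGFP-delta133p53alpha, plated dox-free and exposed 24 h at 37C to titrated compounds. Fixed, Hoechst-stained; gated GFP peak intensity by laser scanning cytometry, normalized to DMSO (0%) and 57.5 uM 5-azacytidine (100%).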

For test [2] the target is unchanged. In words: Primary qHTS for small molecule compounds that upregulate eGFP-tagged delta133p53alpha (in C-terminal) cells. (AID 2060324). Also: potency is read from the fitted curve at half-maximal effect. A digest of the protocol: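 Concentration-response screen: compounds titrated onto pre-induced NCI-H358 D133p53a-eGFP cells, incubated one day, fixed with 3.5% PFA. Per-cell GFP peak intensity was gated, then normalized against intraplate controls.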
For orientation: In qHTS, concentration-response curves come from the screen itself.

The target of test [3] is Aldehyde dehydrogenase, mitochondrial (Homo sapiens) (UniProt P05091). The experiment in a line: qHTS for Inhibitors of the Aldehyde Dehydrogenase Family (ALDH2) Validation screens (AID 2061302; active = well fitted inhibition curve with a large enough effect; title and protocol of this record describe different tests; also: potency is read from the fitted curve at half-maximal effect).
Test [4] is described as follows: BET inhibitor-based combinations targeting novel dependencies in MECOM-rearranged (r) AML: OCI-AML3 cell line (AID 2202232). Also: nearly all actives have a fitted effect of over 35% in size. Also: potency is read from the fitted curve at half-maximal effect. The following applies: Potency: OCI-AML3 viability. Summed up: (§1)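 500 cells/well; 11-pt dose curve; 48 h, standard incubator; CellTiter-Glo luminescence after 15 min RT; DMSO/empty-well normalization; AUC plus Z-AUC (mean-centered within each line).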

The nature of test [5]: BET inhibitor-based combinations targeting novel dependencies in MECOM-rearranged (r) AML: UCSD-AML1 cell line (AID 2202235).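 Also: series mostly up to about 46 µM; plate controls were DMSO vehicle wells for no effect and blank wells for full effect; nearly all actives have a fitted effect of over 40% in size.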 A digest of the protocol: (§2)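 Cells were plated at 500 per well and exposed to each drug across an 11-point dose range for 48 hr at standard incubator conditions. Viability was read by CellTiter-Glo luminescence, and activity was expressed as AUC and per-cell-line Z-transformed AUC.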

Test [6] in a line: BET inhibitor-based combinations targeting novel dependencies in MECOM-rearranged (r) AML: AML-191 cell line (AID 2202236;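 also: plate controls were vehicle wells for no effect and wells without cells for full effect; nearly all actives have a fitted effect of over 35% in size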). A digest of the protocol: as §1
The nature of test [7]: BET inhibitor-based combinations targeting novel dependencies in MECOM-rearranged (r) AML: AML-194 cell line (AID 2202237;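 also: plate controls were vehicle wells for no effect and wells without cells for full effect; nearly all actives have a fitted effect of over 40% in size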). A digest of the protocol:
as §1

In test [8] the target is Retinaldehyde dehydrogenase 3 (Homo sapiens) (UniProt P47895). In words: qHTS for Inhibitors of the Aldehyde Dehydrogenase Family (ALDH1A3) Primary screen (AID 2061315).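 Also: plate controls were DMSO vehicle for no effect and reference inhibitor for full effect.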
The nature of test [9]: BET inhibitor-based combinations targeting novel dependencies in MECOM-rearranged (r) AML: MV-4-11 cell line (AID 2202233). Also: potency is read from the fitted curve at half-maximal effect; nearly all actives have a fitted effect of over 45% in size. A digest of the protocol:
as §2

SMILES strings stand for the structures. Where “and” joins values, the source holds several entries; their conditions need not be identical. Equal values may be shown once. Records with an inconclusive call do not appear. Some structures have more than one record in an assay (separate samples or runs), and their calls can disagree. Values without a mark were called inactive. Calls of active or inactive are those of the source. Unless noted, calls follow the shape of the dose curve; as a rule, active = well fitted curve in the direction sought with a large enough effect; inconclusive = small, poorly fitted or top-dose-only effect, or another doubt; inactive = no such curve, though single readings can be large; an effect the other way counts as inactive or inconclusive.

Cellular tumor antigen p53 (Homo sapiens), sequence (P04637 whole entry, looked up): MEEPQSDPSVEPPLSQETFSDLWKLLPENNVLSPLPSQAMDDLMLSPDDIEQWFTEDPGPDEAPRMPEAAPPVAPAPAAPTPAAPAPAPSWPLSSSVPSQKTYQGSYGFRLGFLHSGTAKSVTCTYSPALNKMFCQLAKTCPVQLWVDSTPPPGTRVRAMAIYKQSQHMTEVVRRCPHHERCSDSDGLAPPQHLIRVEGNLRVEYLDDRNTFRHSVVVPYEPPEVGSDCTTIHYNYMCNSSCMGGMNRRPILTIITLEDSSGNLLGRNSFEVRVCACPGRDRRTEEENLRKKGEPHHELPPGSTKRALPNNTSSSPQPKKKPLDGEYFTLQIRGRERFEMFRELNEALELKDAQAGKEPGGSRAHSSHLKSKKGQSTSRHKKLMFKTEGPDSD

Turning to `CC(O)=C(C#N)C(=O)Nc1cc(Br)ccc1Br`, the activation in test [1] is 1.6%. Take `CC(C)(N)Cc1ccccc1Cl`: the activation in [1] was 10.7%.

For the compound `COc1cccc([C@@]2(O)CCCC[C@@H]2CN(C)C)c1`, the activation in test [1] was 13.4%.

For the compound `CCCCCCCCCC(=O)O[C@H]1CC[C@H]2[C@@H]3CCC4=CC(=O)CC[C@@H]4[C@H]3CC[C@]12C`, the activation in [1] was 2.82%. Regarding `CCOP(=S)(OCC)Oc1cc(C)nc(C(C)C)n1`, the activation in [1] is -8.37%. Take `Cc1c(C(=O)c2cccc3ccccc23)c2cccc3c2n1[C@H](CN1CCOCC1)CO3`: the activation in test [1] was 12.1%.

Consider `C=C[C@@H]1CN2CCC1C[C@@H]2[C@@H](O)c1ccnc2ccccc12` (some centres undefined), for which the activation in [1] was -22.8%. Consider `Cc1c(Cl)c(=O)oc2cc(OP(=O)(OCCCl)OCCCl)ccc12`, for which the activation in test [1] was -15.9%. As for `CCN(CC)Cc1nccn1-c1ccc([N+](=O)[O-])cc1C(=O)c1ccccc1Cl`, in [1], the activation is -4.18%. In the case of `COc1cc2cc(c1Cl)N(C)C(=O)C[C@H](OC(=O)C(C)C)[C@]1(C)O[C@H]1[C@H](C)[C@@H]1C[C@@](O)(NC(=O)O1)[C@H](OC)C=CC=C(C)C2`, the activation in test [1] was 0.447%. Consider `COc1ccc2c(c1)[C@]13CCCCC1C(C2)N(C)CC3` (some centres undefined), for which, in test [1], the activation was 8.01%. Still for that read-out and setting: to `C[C@H]1CNCCc2ccc(Cl)cc21` belongs -8.37%; to `C[C@]12Cc3cn[nH]c3C[C@@H]1CC[C@@H]1[C@H]2CC[C@@]2(C)[C@H]1CC[C@]2(C)O`, -11.9%; to `O=[N+]([O-])O[C@H]1CO[C@H]2[C@@H]1OC[C@H]2O[N+](=O)[O-]`, 34.5%. Take `CCCCC(CC)COC(=O)c1ccccc1C(=O)OCC(CC)CCCC` (centres undefined): the activation in test [1] is 0%. As to `COc1cccc2c1C(=O)c1c(O)c3c(c(O)c1C2=O)C[C@@](O)(C(=O)CO)CC3OC1CC(N2CCOC(OC)C2)C(O)C(C)O1` (some centres undefined), in test [1], the Potency was 0.0276 µM (active). For `C=CCC1([C@H](C)CCC)C(=O)NC(=O)NC1=O`, in test [1], the activation is 7.34%. Turning to `Oc1ccc(Cl)cc1`, the activation in test [1] is -7.34%. The same measure, in the same setting: the result for `O=C(CCCCl)c1ccc(F)cc1` reads -10.9%; that for `CCCN(CCC)C(=O)Cc1c(-c2ccc(Cl)cc2)nc2ccc(Cl)cn12`, 29.3%.

Consider `CCC(=O)C(CCN(C)C)(c1ccccc1)c1ccccc1`, for which the Potency in test [1] was 13.8 µM (active). For `COc1cc(CC#N)cc(OC)c1OC`, the activation in [1] is 2.82%. Take `COc1cc(OC)c(OC)cc1C=O`: the activation in [1] was 5.76%. In the case of `CC(C(=O)c1ccccc1)N(C)C` (centres undefined), the activation in test [1] was 22.6%. With `Cc1nc(-c2ccc(-c3ccc(C(=O)N4CCc5cc6c(cc54)C4(CCN(C)CC4)CO6)cc3)c(C)c2)no1`, in test [1], the activation was -21.1%. Take `C[C@]12CC[C@H]3[C@@H](CC[C@@]45O[C@H]4C(O)=C(C#N)C[C@]35C)[C@H]1CC[C@H]2O`: the Potency in [1] was 21.7 µM (active).

In the case of `CC(C)(C)C(O)C(Oc1ccc(Cl)cc1)n1cncn1` (centres undefined), the activation in test [1] is 10.7%. With `C[C@@H]1O[C@@H](O[C@@H]2C=C3CC[C@@H]4[C@@H](CC[C@]5(C)[C@H](c6ccc(=O)oc6)CC[C@@]45O)[C@@]3(C)CC2)[C@H](O)[C@H](O)[C@H]1O`, the activation in [1] was -11.3%.

On to `N#CCCN`, for which the activation in [1] was 1.42%. Also, the Potency result in [2] and in test [3] was “inactive” throughout. For the compound `CCCN(CCC)[C@H]1CCc2c(F)ccc(O)c2C1`, in [1], the activation was 15.8%. Also, the Potency result in test [2] and in [3] was “inactive” each time. For the compound `Clc1ccc(N2CC3CCC(C2)N3)nn1`, the activation in test [1] was -9.56%. The Potency entry in test [2] is “inactive”. Turning to `Cc1cc(O)ccc1Cl`, the activation in test [1] was -17.5%. In the case of `CN(C)[C@@H]1C(=O)C(C(N)=O)=C(O)[C@@]2(O)C(=O)C3=C(O)c4c(O)cccc4[C@@](C)(O)[C@H]3C[C@@H]12`, in test [1], the Potency was 21.9 µM (active). In test [1], the activation is -14.3%. For the same compound, the Potency entry in [4], in test [5], in [6] and in [7] was “inactive” each time. Regarding `CC(Cc1ccccc1)NCCn1cnc2c1c(=O)n(C)c(=O)n2C` (centres undefined), the activation in test [1] is 9.6%. Regarding `CCC1(CC)C(=O)C=CNC1=O`, the activation in test [1] was -17.5%. For the compound `COc1ccc2c(c1OC)CN1CCc3cc4c(cc3C1C2)OCO4` (centres undefined), in [1], the Potency was 34.3 µM (active) and the activation was 26.6%.

Consider `COc1cccc2c1[C@]13CCN(CC4CC4)[C@H](C2)[C@]1(OC)CCC(=O)C3`, for which the activation in test [1] was -12%.

As for `CN1CCN(c2ccc([N+](=O)[O-])c3no[n+]([O-])c23)CC1`, the Potency in test [1] was 21.3 µM (active); in test [4], 9.34 µM (active); in [9], 14.8 µM (active). For the same compound, the activation in test [1] was 8.01%. The Potency entry in test [8] is “inactive”.

`CC(C)(C)OC(=O)NC1[C@H]2CNC[C@@H]12` (some centres undefined): in test [1], the activation is -12.9%. Besides, the Potency entry in test [2] and in test [3] was “inactive” throughout. In the case of `CN1C(=O)NC(=O)C(C)(C2=CCCCC2)C1=O` (centres undefined), the activation in [1] is 3.35%. For `O=C(Cc1ccc(Cl)c(Cl)c1)N1CCCCC1CN1CCCC1` (centres undefined), the activation in test [1] was -15.5%. Further, the Potency entry in test [2] was “inactive”. Turning to `Nc1ccc(Cl)cc1`, the activation in test [1] is -6.21%.

Turning to `CCc1ccc(C2CCNCC2)cc1`, the activation in test [1] was 20.9%.

As to `Oc1ccc(Cl)cc1Cc1ccccc1`, the Potency in test [1] was 45.5 µM (active) and 24.6 µM (active). For the compound `Cc1ccc(N=CN(C)C=Nc2ccc(C)cc2C)c(C)c1`, in test [1], the activation was 13%.

For the compound `CO[C@H]1CC=C2CCN3CCC4=C(CC(=O)OC4)[C@]23C1`, the activation in [1] is -25.9%. Further, in [2], the Potency result is “inactive”.

For `Cn1cc(C2=C(c3cn(C4CCN(Cc5ccccn5)CC4)c4ccccc34)C(=O)NC2=O)c2ccccc21`, in test [1], the Potency is 21.7 µM (active) and the activation was 38.7%. For the same compound, in test [4], the Potency result was “inactive”. For `CC1=NN=C(c2ccc(N)cc2)c2cc3c(cc2C1)OCO3`, the Potency is 9.68 µM (active) in test [1], 21.3 µM (active) in [2] and 8.91 µM (active) in test [3]. In addition, in test [1], the activation is 6.58%. As to `C[N+](C)(C)CCOC(=O)CBr`, the activation in [1] was -13.1%. Besides, the Potency entry in test [2] and in test [3] was “inactive” throughout. `COCC(=O)N(c1c(C)cccc1C)C(C)C(=O)OC` (centres undefined): the activation in test [1] is 18.6%. With `CC(C)(C)CC(C)(C)c1ccc(O)cc1`, the Potency in test [1] was 28.2 µM (active) and 30.9 µM (active). With `CC[C@@H](CO)NC(=O)[C@@H]1C=C2c3cccc4[nH]cc(c34)C[C@H]2N(C)C1`, the activation in test [1] is -0.565% and -21.9%. The Potency entry in [2] is “inactive”.

In the case of `C[N+]1(C)[C@@H]2CC[C@H]1CC(OC(=O)C(CO)c1ccccc1)C2` (some centres undefined), the activation in [1] was 25.4%. `c1ccc(CCCN2CCN(CCOC(c3ccccc3)c3ccccc3)CC2)cc1`: the activation in test [1] is 1.41% and -30.2%. Moreover, the Potency entry in test [2] is “inactive”. Take `COc1ccccc1N1CCNCC1`: in [1], the activation is -15.9% and 0.526%. Further, the Potency result in test [2] and in test [3] was “inactive” throughout.

Regarding `N=C(N)c1ccc(CS(=O)(=O)F)cc1`, the activation in test [1] is 3.92%. The Potency entry in test [2] and in test [3] was “inactive” each time.

On to `O=c1oc2ccccc2c(O)c1Cc1c(O)c2ccccc2oc1=O`, for which, in test [1], the Potency was 17.4 µM (active). As to `C1CCC(NC2CCCCC2)CC1`, the activation in [1] was 7.53%. For the compound `C[C@]12CC[C@@H]3c4ccc(OC(=O)N(CCCl)CCCl)cc4CC[C@H]3[C@@H]1CC[C@@H]2O`, the activation in test [1] is 11.9%. Same read-out and setting: to `CCNc1nc(Cl)nc(NCC)n1` belongs 8.37%; to `COc1cc(CC(C)N)cc2c1OCO2` (centres undefined), 6.21%. On to `Nc1cc2c(ncn2CCOCP(=O)(O)O)c(=O)[nH]1`, for which the activation in test [1] was -41.7%. In addition, the Potency result in [2] and in test [3] was “inactive” in each case.

Regarding `CC[C@@H](CO)NC(=O)[C@@H]1C=C2c3cccc4c3c(cn4C)C[C@H]2N(C)C1`, in test [1], the activation is -3.95% and -69.3%. In [2], the Potency entry was “inactive”.

For `NC(Cc1cc(O)c(O)cc1O)C(=O)O` (centres undefined), the activation in test [1] is -19.2%. Further, in test [2], the Potency entry is “inactive”.

As to `CCOP(=O)(NC(C)C)Oc1ccc(SC)c(C)c1` (centres undefined), the activation in test [1] is 10.7%. Take `O=C(NC1CN2CCC1CC2)c1cc2ccoc2cn1` (centres undefined): the activation in test [1] is -11.8%. Moreover, the Potency result in test [2] and in test [3] was “inactive” each time.
